USP17 inh: inhibitors of human USP17 deubiquitinase | A8MUK1 | purified USP17, Ub-rhodamine cleavage fluorescence, 3 h | inhibition, % at 50 µM | hit rate 6.5% among 47,000 | AID 1645855
USP28 inh: blocks human USP28 ubiquitin-rhodamine cleavage; purified USP28, Ub-rhodamine cleavage fluorescence, 30 min; inhibition, % at 25 µM; hit rate 3% among 47,000; AID 1645857
USP30 block: blocks human USP30 ubiquitin-rhodamine cleavage; AID 1645860; Q70CQ3; hit rate 5.3% among 47,000; inhibition, % at 25 µM; purified USP30, Ub-rhodamine cleavage fluorescence
OTUD3 inh: inhibitors of human OTUD3 deubiquitinase; Q5T2D3; purified OTUD3, Ub-rhodamine fluorescence, 2 h; inhibition, % at 25 µM; hit rate 0.7% among 47,000; AID 1645858
Target sequence (Q5T2D3 whole entry, looked up): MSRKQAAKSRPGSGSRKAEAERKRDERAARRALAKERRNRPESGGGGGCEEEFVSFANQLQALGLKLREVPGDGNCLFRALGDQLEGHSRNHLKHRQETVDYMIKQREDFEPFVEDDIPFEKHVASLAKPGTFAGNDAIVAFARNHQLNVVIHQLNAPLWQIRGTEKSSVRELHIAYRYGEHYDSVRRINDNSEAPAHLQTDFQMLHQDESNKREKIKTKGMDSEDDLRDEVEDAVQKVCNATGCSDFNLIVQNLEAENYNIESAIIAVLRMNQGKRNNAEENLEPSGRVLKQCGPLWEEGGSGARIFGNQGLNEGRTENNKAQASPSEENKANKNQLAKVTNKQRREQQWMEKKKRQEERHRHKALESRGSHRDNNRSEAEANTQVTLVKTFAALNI
Active calls of the source: *; nt = no result shown. Hits are enriched below; roughly 11% of the tested compounds scored in any of these assays. No stated cut-off is given here; in the data, active means inhibition above about 30%; inactive means the rest.

SMILES	USP17 inh	USP28 inh	USP30 block	OTUD3 inh
CSc1cccc(NC(=O)CNC(=O)c2cc3ccccc3o2)c1	65*	13	-27	-12
O=C(CCc1ccc2nc[nH]c2c1)Nc1ccc(F)cc1	0	1	4	-2
O=c1cc(-c2cncc(Br)c2)nc(-c2ccccc2)[nH]1	nt	6	30*	11
COc1ccc(-c2nn3c(N4CCN(c5ccccn5)CC4)cc(C)nc3c2C)cc1	84*	nt	nt	-5
COc1ccccc1C(=O)Nc1cc(-c2ccc(F)c(F)c2)no1	33*	9	44*	10
O=c1ccc(-c2noc(-c3n[nH]c4ccccc34)n2)c[nH]1	-27	-77	-194	-51
O=C(NCc1ccc(Cl)c(Cl)c1)c1cc(S(=O)(=O)N2CCC3(CC2)OCCO3)ccc1F	1	36*	22	6
COc1ccc(S(=O)(=O)N2CCc3nc4ccccc4n3CC2)cc1	57*	-11	54*	0
CC(=O)c1ccc(N(C(=O)c2ccc(C#N)cc2)c2nc3ccccc3s2)cc1	-58	-6	-42	-11
O=C(Nc1ccc2c(c1)N(C(=O)C1CCCC1)CC2)c1c(F)cccc1F	32*	93*	24	7
CCC(C)[C@H](NC(=O)[C@H](Cc1ccccc1)n1c(=O)[nH]c2ccccc2c1=O)C(=O)N1CCC[C@H]1C(=O)O (stereo partly drawn)	-10	4	1	10
CC(=O)N1CCCC2(Cc3ccccc3CN2S(=O)(=O)c2ccccc2)C1 (stereo not drawn)	-8	-6	-19	-5
COc1cc(OC)cc(C(=O)Nc2cccc(CCc3nc4ccccc4[nH]3)c2)c1	9	8	13	1
CCn1c(=O)n(CC(=O)c2ccc(F)cc2F)c2c(C(N)=O)nc(-c3ccco3)nc21	26	0	-84	10
Cc1ccc(C)c(CN2C(=O)c3ccccc3S(=O)c3ccc(C(=O)NCCc4ccccc4)cc32)c1 (stereo not drawn)	9	27	38*	7
c1cncc(-c2cnc3sc(NCC4CC4)nn23)c1	-11	5	0	6
O=C(CC1C=CCC1)N1CCC(c2ccc(Nc3ccc(F)cn3)cn2)CC1 (stereo not drawn)	32*	-7	-50	-17
O=C(Nc1ccccc1)c1cn2c3c(cccc3c1=O)CC2	69*	3	1	2
O=C(OCc1c(F)cccc1Cl)c1c2c(nc3ccccc13)CCC2	44*	34*	25	25
CCC(C)Sc1nc2c(c(=O)[nH]c(=O)n2C)n1Cc1ccccc1 (stereo not drawn)	2	12	17	0
O=C(NCc1ccccc1Cl)C1(c2cccc(F)c2)CCCC1	-4	-15	3	2
Clc1ccccc1-c1cnc2sc(NCCc3ccccn3)nn12	13	28	33*	3
C=C1C=C(CCC(=O)O)C(=O)OC1/C=C/C=C/C (stereo not drawn)	101*	99*	80*	96*
Cc1ccc(C(=O)C(C)Sc2nnc(C)n2Cc2ccccc2)cc1 (stereo not drawn)	-9	-13	-19	-10
Cc1nnc(NCc2cccnc2)c2c1nnn2Cc1ccc(F)cc1	11	34*	6	-6
SMILES	USP17 inh	USP28 inh	USP30 block	OTUD3 inh
Cc1ccccc1-c1nnc2sc(COc3ccc(Cl)cc3)nn12	68*	53*	80*	37*
Cn1c2ccccc2c2ncn(Cc3ccc(F)cc3)c(=O)c21	71*	32*	34*	14
Cc1ccc(Cn2cc(S(=O)(=O)N3CCCC3)ccc2=O)cc1	5	7	0	8
Cc1occc1C(=O)N1CC[C@@H]2CN(Cc3ccncc3)CCO[C@@H]2C1	-20	nt	nt	1
Cc1ccc(NC(=O)CCc2nnc3c(=O)n(-c4cc(C)cc(C)c4)ccn23)cc1	15	5	43*	8
CCOc1ccccc1NC(=O)COC(=O)C(c1ccccc1)c1ccccc1	22	21	6	34*
O=C(NCc1ccc2c(c1)OCO2)c1cc2c(s1)-c1ccccc1OC2	17	27	57*	12
O=C(Cn1cc(S(=O)(=O)N2CCCCCC2)ccc1=O)N1CCCc2ccccc21	8	4	-5	6
COc1ccc(NC(=O)COc2cccc3c2CCNC3=O)cc1OC	19	9	9	0
COc1cccc(NC(=O)C2Cn3ccnc3C3(CCN(C(C)=O)CC3)O2)c1 (stereo not drawn)	-20	-15	-42	32*
O=C(CCSCc1ccccc1F)NCCc1ccccc1	4	3	0	-1
O=C(CCN1c2ccccc2Sc2ccccc21)NCc1ccccc1F	-2	-5	-12	-8
COc1ccc(CC(=O)Nc2cc(-c3ccccn3)no2)cc1	-17	0	0	-7
CCOc1ccccc1C(=O)Nc1ccc2c(c1)Sc1ncccc1C(=O)N2C	53*	40*	0	-15
CCn1cc2c(n1)c(=O)n(Cc1ccc(C)cc1)c(=O)n2CC(=O)Nc1ccc(F)cc1	81*	18	26	16
O=c1c2ccc(F)cc2ncn1Cc1csc(-c2ccccc2)n1	30	47*	-118	-22
CN1[C@@H](CCC(=O)N2CCN(c3ccccc3)CC2)CNC(=O)[C@@H]2[C@H]1CCN2Cc1ccccn1	-18	6	17	11
c1ccc(CCNc2nc3ccccc3s2)cc1	-9	35*	-9	-14
COc1ccc(CNC(=O)CCc2nc3sc4c(c3c(=O)[nH]2)CCCCC4)cc1	51*	-22	-48	-10
O=C1N(Cc2ccc(F)cc2)CCN1c1ccc2c(c1)CCC2	27	52*	31*	27
CCC(C)CC(C)/C=C(\C)C1OC(c2c(O)c(C3CC(O)C(O)C3O)cn(C)c2=O)CC=C1C (stereo not drawn)	-32	-26	-140	-30
CCOc1ccc(C(=O)N2CCC(Nc3cccnc3)C2)cc1 (stereo not drawn)	-15	-93	-357	-81
O=C(C1CC1)N1CCC2(C1)c1ccccc1S(=O)(=O)N2Cc1ccc(F)cc1 (stereo not drawn)	14	8	36*	12
Cc1cccc(C(=O)Nc2cc3c4c(c2)CC(=O)N4CCC3)c1	-5	37*	-22	-15
COc1ccc(/C(C#N)=C\c2ccc3c(c2)OCO3)cc1	29	33*	35*	21
SMILES	USP17 inh	USP28 inh	USP30 block	OTUD3 inh
CCC(Sc1nc2cc(OC)c(OC)cc2c2nc(C)nn12)C(=O)Nc1cccc(C)c1 (stereo not drawn)	-1	-2	0	0
COC1=C(N)C(=O)c2nc(-c3nc(C(=O)O)c(C)c(-c4ccc(O)c(OC)c4O)c3N)ccc2C1=O	46*	31*	-172	14
CC(OC(=O)CNS(=O)(=O)c1ccc2ccccc2c1)C(=O)Nc1ccc(Cl)cc1Cl (stereo not drawn)	nt	21	46*	15
N#Cc1cccnc1N1CCN(C(=O)Nc2cccc3ccccc23)CC1	77*	1	-26	11
O=C(Nc1ccc(F)cc1)C1CCCN(S(=O)(=O)N2CCCCCC2)C1 (stereo not drawn)	-9	3	15	2
CCC(=O)N1c2ccccc2NC2=C(C(=O)CC(c3ccccc3OCc3ccccc3)C2)C1c1ccccc1 (stereo not drawn)	36*	9	61*	15
CCNC(=O)c1ccc(N2CCNCC2)c(NS(=O)(=O)c2cc(C)c(C)cc2C)c1	5	7	10	5

High-throughput results: PubChem, Buhrlage Lab, Dana-Farber Cancer Institute and Novartis Institutes for BioMedical Research (Cambridge, Mass)
